# Experimental data from paper PMC12136788.
# Over roughly 5,800 sequences, “enrichment r” has its median near 0.54; the highest 2% begin near 16. This excerpt belongs to a sample that is enriched for the highest values.
# B1: chr14:95709946:95710881:-|three_prime_utr|ENSG00000100721|control|control|control (ssRNA)
# RNA: GGGAGUUCUACAGUCCGACGAUCUCUGGGAGGAAUGGACAGACAGAGGAUGAGCUCUACCCAGGGCCUGCAGGACCUGCCUGUAGCCCACUCUGCUCGCCUUAGCACUACCACUCCUGCCAAGGAGGAUUCCAUUUGGCAGAGCAACAGAGGAUUGAGCAUCA
# B2: chr5:138873012:138874556:-|CDS|ENSG00000146006|control|control|control (ssRNA)
# RNA: GGGAGUUCUACAGUCCGACGAUCUUUAUUAUUUUUAUAGUGUUCAUCUCCAGGAAGUGCUGCCCUCCCACUUUAAGAAGAAUUAGGCAGUGCUCAAUGGUUCAGAACCACAGGCAGCUCCGAUCCCAAACACGACUCCAUAUGCAACAGAGGAUUGAGCAUCA
# B3: chr5:72207278:72207408:+|3pUTR|ENSG00000131711|msi1_unk|total|mutant (ssRNA)
# RNA: GGGAGUUCUACAGUCCGACGAUCAGAGAACAAUGACCUCAUUUUAUUUUCUAUGUCCGUUAUUUAUUUCAAAAUUAACAUUUCCGUUGAUUUUUGUCUGAUAAGUCUAUGUUUUGCACUGCUAACUAUGAUGAGGGUUUAAAACAACAGAGGAUUGAGCAUCA
# B4: chr1:93866283:93869944:-|three_prime_utr|ENSG00000067334|control|control|control (ssRNA)
# RNA: GGGAGUUCUACAGUCCGACGAUCUUUAUUUACUUAUUAAAGACGUUUGGAAAACUAACACCAUCAUCUAAAUUAAUUUACCAUAGACUGGCCCUGUUCAUACAGGAAUUUGUAUUUGGAAAAAGUUGAUUUGAGAAUCGAUUACAACAGAGGAUUGAGCAUCA
# B5: chr16:30603633:30603734:-|3pUTR|ENSG00000156853|unk|total|mutant (ssRNA)
# RNA: GGGAGUUCUACAGUCCGACGAUCGUUAAGUACCACAUUCUCCUCUAAACCUUGCCUACGACAUGUUUAAUACUUCAUCUACACCGCAGCCCUUCAGAUAAUCACAACCACUUUGCCCCCAAGUUUUCAGGUUAAGCCGCAUGACAACAGAGGAUUGAGCAUCA
# B6: chr2:32224452:32224765:-|three_prime_utr|ENSG00000091106|control|control|control (ssRNA)
# RNA: GGGAGUUCUACAGUCCGACGAUCUCGUGUGAGCAGUGAUGGAUGGCUUGCCUUCAUGGGUGUAUUUGAGAAUCUUAAGCAAUUAGUGUUUUUUGACUUUAGUACUAAAGAAUUUCUACCUGAUCCAGCAUUAGUCAGAAAACUCAACAGAGGAUUGAGCAUCA
# Molecular target: MSI1 full-length (mouse, UniProt Q61474 1-362)
# Experiment: nsRBNS (natural sequence RNA bind-n-seq); RBNS binding buffer (assumed for nsRBNS): 25 mM Tris pH 7.5, 150 mM KCl, 3 mM MgCl2, 0.01% Triton X-100, 500 ug/ml BSA, 20 U/ml SUPERase-In, 4 C; UNK is unkempt and MSI1 is Musashi-1; names of the RNAs are library labels; protein concentration not given here; high values mean tight binding
# Chain of MSI1 full-length (Q61474 whole entry): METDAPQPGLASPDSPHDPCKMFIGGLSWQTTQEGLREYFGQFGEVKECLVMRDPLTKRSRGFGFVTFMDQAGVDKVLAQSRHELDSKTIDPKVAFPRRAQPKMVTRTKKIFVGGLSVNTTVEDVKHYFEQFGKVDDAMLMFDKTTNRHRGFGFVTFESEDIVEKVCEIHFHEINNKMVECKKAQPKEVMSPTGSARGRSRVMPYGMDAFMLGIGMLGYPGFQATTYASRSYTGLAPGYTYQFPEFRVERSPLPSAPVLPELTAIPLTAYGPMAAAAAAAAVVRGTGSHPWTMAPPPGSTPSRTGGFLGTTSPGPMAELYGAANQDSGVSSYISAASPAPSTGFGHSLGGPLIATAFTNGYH
row,Binder,binding signal [enrichment R]
1,B1,0.347
2,B2,1.88
3,B3,0.411
4,B4,0.451
5,B5,1.38
6,B6,3.3
